BaF3 tox: counter-screen for JAK2V617F inhibitors: parental Ba/F3 viability inhibitors | 220,000 compounds, 1.1% hits | inhibition, % at 5.6 µM | AID 1486 | CellTiter-Glo ATP luminescence;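 active = inhibition above a per-campaign cutoff, the mean inhibition of all tested compounds plus 3 SD, cut at about 27% in these data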
APP 5UTR inh: APP translation inhibition | 190,000 compounds, 0.82% hits | AID 1285 | SH-SY5Y APP 5'UTR-luciferase reporter, luminescence | inhibition, % at 2 µM;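 active = inhibition above a set limit, derived from the sample mean plus 3 SD, cut at about 45% in these data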
IEC-6 tox-1: kills IEC-6 intestinal cells in KLF5 counter-screen. IEC-6 cytotoxicity, luminescence viability. inhibition, % at 5 µM. 290,000 compounds, 0.78% hits. AID 1825
KLF5 inh: suppresses KLF5 promoter-driven expression. DLD-1 KLF5 promoter-luciferase reporter, luminescence. inhibition, % at 5 µM. 290,000 compounds, 0.23% hits;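 active = inhibition above a per-plate limit of that plate's mean compound inhibition plus 3 SD, cut at about 60% in these data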;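 also: higher means less KLF5 promoter-driven luciferase light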
aSyn UTR inh: MLPCN primary screen, SNCA 5' untranslated region | alpha-synuclein 5'UTR reporter, inhibitor activity | inhibition, % (tested at 7.5 µM) | 300,000 compounds, 0.82% hits | AID 1813; in the data active = inhibition above about 60%;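 also: H4 neuroglioblastoma cells stably carrying SNCA 5'UTR luciferase fusion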
Ba/F3 V617F tox: lowers viability of Ba/F3 cells expressing EpoR and JAK2V617F. 220,000 compounds, 1.1% hits. inhibition, % at 5.6 µM. ATP luminescence;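 active = inhibition above the campaign mean plus 3 SD over all tested compounds, cut at about 24% in these data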;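 also: cytokine-independent growth of Ba/F3 cells driven by EpoR plus mutant JAK2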
BaF3 parental 2: reduces parental Ba/F3 viability, JAK2V617F counter-screen. shares compounds with Ba/F3 V617F tox. CellTiter-Glo luminescence; cells kept alive by added IL-3. inhibition, % at 5.6 µM. 580 compounds, 31% hits. AID 1520;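 active = cell growth inhibition above the hit limit set in the earlier mutant JAK2 cell screen, cut at about 27% in these data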
JAK2V617F conf: Ba/F3 EpoR-JAK2V617F viability loss, confirmation | shares compounds with Ba/F3 V617F tox | CellTiter-Glo luminescence | inhibition, % at 5.6 µM | 580 compounds, 66% hits;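 active = mean inhibition above the hit cutoff derived in the earlier primary screen, cut at about 25% in these data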;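 also: higher means lower luminescence from reduced cell ATP and viability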
KLF5 inh confirm: confirmation of KLF5 inhibitors | shares compounds with KLF5 inh | DLD-1 KLF5 promoter firefly luciferase reporter, luminescence | inhibition, % at 4 µM | 610 compounds, 79% hits | AID 1834;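 active = inhibition above a set limit taken from the earlier primary screen, cut at about 63% in these data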
IEC-6 tox-2: counter-screen for KLF5 inhibitors: cytotoxicity in rat IEC-6 cells; shares compounds with KLF5 inh; IEC-6 rat intestinal cells, viability luminescence; inhibition, % at 4 µM; 610 compounds, 56% hits; in the data active = inhibition above about 23%;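 also: cells exposed to compounds for 48 hours before viability read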
IEC-6 tox confirm: IEC-6 cytotoxicity, confirmation assay | shares compounds with IEC-6 tox-1 | IEC-6 rat intestinal epithelial viability, luminescence | inhibition, % at 5 µM | 1,900 compounds, 63% hits
Hits are given with their value; . = inactive; / = no result given; ! = a repeat was not active. In the library only some 2.1% were active in any assay of this set; here they are far more common. Rule as the data show it, unless noted: active = inhibition above about 22%; inactive = the rest.

SMILES	BaF3 tox	APP 5UTR inh	IEC-6 tox-1	KLF5 inh	aSyn UTR inh	Ba/F3 V617F tox	IEC-6 tox confirm	others
COc1ccc(OC)c(CN2CCCC(C(=O)c3sccc3C)C2)c1 (stereo not drawn)	.	/	.	.	.	.	/
CCCNC(=O)N1[C@H]2CC[C@@H]1C(C(=O)OC)=C(c1cccc(OC)c1OC)C2	/	/	/	/	.	/	/
CCCCn1c(O)c(/C=C/C=Nc2ccccc2)c(=O)[nH]c1=O	.	.	.	.	.	.	/
Nc1ccccc1C(=O)OC1CSC1	.	.	.	.	.	.	/
CN(C)c1ccc(C(=O)c2ccc(N(C)C)cc2)cc1	.	/	33.4	.	.	.	49.7
CC1CCC/C=C/C2CC(O)CC2C(O)/C=C/C(=O)O1 (stereo not drawn)	.	94.4	100.9	94.2	132.8	62.2	99.8	BaF3 parental 2=102.8;JAK2V617F conf=66.8;KLF5 inh confirm=110.0;IEC-6 tox-2=102.4
CN(C)c1ccc(/C=C/[N+](=O)[O-])cc1	.	.	.	.	.	.	/
O=C1C(=O)c2ccccc2-c2ccccc21	102.5	58.1	102.9	106.0	118.9	99.7	/	KLF5 inh confirm=114.1;IEC-6 tox-2=100.9
c1ccc2[nH]c(CCNC3CCCCC3)nc2c1	.	.	.	.	.	49.3	/	BaF3 parental 2=.;JAK2V617F conf=.
O=C(Nc1ccc(OC(=O)N2CCCCC2)cc1)N1CCOCC1	.	52.0	.	68.2	88.9	.	/	KLF5 inh confirm=.;IEC-6 tox-2=.
C[C@H]1CCC/C=C/C2C[C@H](O)CC2[C@H](O)/C=C/C(=O)O1 (stereo partly drawn)	.	91.4	99.2	101.2	100.0	37.9	101.5	BaF3 parental 2=107.5;JAK2V617F conf=78.2;KLF5 inh confirm=110.0;IEC-6 tox-2=101.9
O=P(CCl)(Nc1ccccc1)C(Cl)(Cl)Cl (stereo not drawn)	.	.	.	.	.	.	/
O=C(Nc1ccccc1)N1CCC2(CC1)OCCO2	.	.	.	.	.	30.1	/	BaF3 parental 2=.;JAK2V617F conf=.
CC1(C)CC(N(CCc2ccccc2)Cc2ccccc2)CCO1 (stereo not drawn)	.	/	.	.	.	.	/
C#CCOc1cc(C2C3=C(COC3=O)Nc3cc4c(cc32)OCO4)ccc1OC (stereo not drawn)	.	92.4	78.5	.	77.8	.	56.5
COc1cc2c(cc1/C=C/[N+](=O)[O-])OCO2	.	.	42.0	.	.	.	.
CC(=O)O[C@@]12CO[C@@H]1C[C@H](O)[C@@]1(C)C(=O)[C@H](O)C3=C(C)[C@@H](OC(=O)[C@H](O)[C@@H](NC(=O)c4ccccc4)c4ccccc4)C[C@@](O)([C@@H](OC(=O)c4ccccc4)C12)C3(C)C (stereo partly drawn)	/	/	91.5	.	114.0	/	70.6
c1ccc2c(NC3=NCCS3)cccc2c1	.	.	.	.	.	.	/
Cc1nn(Cc2ccccc2)c(C)c1C(=O)OCC(=O)Nc1ccccc1SCC#N	.	.	.	.	.	.	/
CC1(C)CN=C(NCc2ccccc2Cl)S1	.	.	.	.	.	.	/
COC(=O)c1cc(C(O)(C(=O)OC)C(F)(F)F)c(/N=C/N(C)C)s1 (stereo not drawn)	.	.	.	.	.	.	/
O=C(Nc1ccc(OC(=O)N2CCCC2)cc1)N1CCOCC1	.	.	.	.	.	.	/
COC(=O)C(O)(c1ccc(N(C)C)cc1)C(F)(F)F (stereo not drawn)	.	.	.	.	.	.	/
CC(C)(C)c1ccc(CSc2cnn(C(C)(C)C)c(=O)c2Cl)cc1	/	/	29.5	.	100.8	/	.
O=C(O)c1cccc2nc3ccccc3nc12	.	.	39.6	.	.	.	.
SMILES	BaF3 tox	APP 5UTR inh	IEC-6 tox-1	KLF5 inh	aSyn UTR inh	Ba/F3 V617F tox	IEC-6 tox confirm	others
CC(=O)O[C@H]1C(=O)[C@@]2(C)C([C@H](OC(=O)c3ccccc3)[C@]3(O)C[C@H](OC(=O)[C@H](O)[C@@H](NC(=O)Cc4ccccc4)c4ccccc4)C(C)=C1C3(C)C)[C@]1(OC(C)=O)CO[C@@H]1C[C@@H]2O (stereo partly drawn)	/	/	91.0	.	93.4	/	85.9
C=C1[C@@H](C)[C@H]2[C@H](Cc3ccccc3)NC(=O)[C@]23OC(=O)/C=C/[C@H](O)CCC[C@@H](C)C/C=C/[C@H]3[C@@H]1O	47.9	54.3	86.6	.	108.9	44.5	85.2
C/C(=C\c1ccc(N(C)C)cc1)[N+](=O)[O-]	.	.	.	.	.	31.6	/	BaF3 parental 2=.;JAK2V617F conf=74.0
COC(=O)c1ccccc1-n1c(C)nc2ccccc2c1=O	.	.	.	.	/	.	/
COc1cc2c(c(OC)c1OC)-c1ccc(O)c(=O)cc1C(NC(C)=O)CC2 (stereo not drawn)	/	/	94.4	73.3	90.3	/	83.1	KLF5 inh confirm=89.4;IEC-6 tox-2=91.4
COc1ccc(-c2nc3ccccc3c(=O)n2-c2ccc(OC)cc2)cc1	.	.	.	.	.	.	/
CCOP(=O)(OCC)C(O)c1ccc(N(C)C)cc1 (stereo not drawn)	.	/	.	.	.	.	/
Cc1nc2c(=O)n(C)c(=O)nc-2n(C)n1	100.7	.	102.1	105.3	114.8	98.7	96.0	KLF5 inh confirm=115.2;IEC-6 tox-2=95.6
c1cncc(C2Nc3cccc4cccc(c34)N2)c1	.	/	38.1!	.	.	.	.
c1cncc(C2CCCCN2)c1 (stereo not drawn)	.	/	.	.	.	.	/
COC(=O)c1c(C)[nH]c(C(=O)C(C)[N+]23CCN(CC2)CC3)c1C (stereo not drawn)	.	.	.	.	.	.	/
CC12CCCCC1N(O)CN2O (stereo not drawn)	.	.	.	.	.	.	/
C[C@H]1CCC[C@@H](O)CCC/C=C/c2cc(O)cc(O)c2C(=O)O1	.	.	.	.	.	.	/
CC1(C)C[C@H]2C=C(C=O)[C@]3(C=O)C[C@]3(C)[C@H]2C1	.	95.7	.	.	116.9	62.7	/	BaF3 parental 2=102.5;JAK2V617F conf=99.9
CCOP(=S)(NN(Cc1ccccc1)C(=O)c1ccccc1)OCC	.	.	.	.	.	.	/
CCn1nc(-c2ccccc2)nc2c(=O)n(C)c(=O)nc1-2	.	.	99.3	.	.	.	59.9
CC(c1ccccc1)n1cncc1C(=O)O (stereo not drawn)	.	.	.	.	.	.	/
CN1/C(=C\C=C\C2=[N+](C)c3ccc4ccccc4c3C2(C)C)C(C)(C)c2ccccc21	94.9	94.9	74.1	71.1	/	99.1	80.3	KLF5 inh confirm=115.5;IEC-6 tox-2=77.0
CNc1cc(Cl)c2nonc2c1[N+](=O)[O-]	79.3	84.5	93.1	.	.	49.6	37.5
